# Assay results: PubChem BioAssay
# Active and inactive are the calls of the source.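 The calls were made as follows, unless noted: active = luciferase signal above three times the same-plate solvent-only control wells; inactive = the rest.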
# Tests used:
# [1] = target: NAD(+) hydrolase SARM1 (Homo sapiens) (UniProt Q6SZW1); experiment: blocking NAD cleavage by SARM1 SAM-TIR – cell lysate, NAD-Glo luminescence (AID 1508614;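 active = compound whose remaining NAD level is above about 45 nM, limit read from the data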;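 also: higher remaining NAD means stronger inhibition of SARM1 NADase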); details: SAM-TIR HEK293T lysate NADase, at 1 µM, stronger effect = higher value
# Chain of NAD(+) hydrolase SARM1 (Homo sapiens) (Q6SZW1 whole entry, looked up): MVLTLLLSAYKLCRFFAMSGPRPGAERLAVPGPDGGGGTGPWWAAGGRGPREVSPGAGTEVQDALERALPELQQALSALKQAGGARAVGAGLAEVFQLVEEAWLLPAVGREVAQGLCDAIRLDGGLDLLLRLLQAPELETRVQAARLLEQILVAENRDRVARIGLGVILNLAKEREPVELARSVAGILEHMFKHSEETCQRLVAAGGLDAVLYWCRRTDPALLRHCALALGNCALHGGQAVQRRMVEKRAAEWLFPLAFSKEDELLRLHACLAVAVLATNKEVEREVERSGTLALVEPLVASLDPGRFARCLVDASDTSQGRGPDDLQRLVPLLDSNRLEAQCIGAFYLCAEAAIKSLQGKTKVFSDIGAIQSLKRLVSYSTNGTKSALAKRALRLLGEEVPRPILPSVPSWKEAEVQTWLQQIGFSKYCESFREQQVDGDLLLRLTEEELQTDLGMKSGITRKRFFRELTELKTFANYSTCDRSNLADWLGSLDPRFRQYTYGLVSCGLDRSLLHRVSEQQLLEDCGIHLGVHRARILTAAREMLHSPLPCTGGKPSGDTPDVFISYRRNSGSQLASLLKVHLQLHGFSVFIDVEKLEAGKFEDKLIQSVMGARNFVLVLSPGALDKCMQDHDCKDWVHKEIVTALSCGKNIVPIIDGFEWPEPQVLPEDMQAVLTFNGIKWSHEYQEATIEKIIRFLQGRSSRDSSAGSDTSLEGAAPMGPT
# [2] = growth inhibition, single agent or in combination, cell-based, chromothripsis tumors, cisplatin or BGB combos (AID 1671449; in the data active = inhibition above about 80%;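 also: cells exposed for 96 hours; 0% = vehicle DMSO and 100% = killing by high DMSO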); details: LFS_MB_P medulloblastoma cells
# [3] = growth inhibition, single agent and combos, cell-based, chromothripsis tumors, cisplatin or BGB combos (AID 1671450; in the data active = inhibition above about 80%;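 also: cells exposed to compound for four days; 0% = vehicle DMSO and 100% = cell killing by high DMSO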); details: HDN33 neuroblastoma cells, stronger effect = higher value
# [4] = growth inhibition, single agents and combos, ICB984, cell-based, cisplatin or BGB combos, synergistic combos for chromothripsis tumors (AID 1671451; call rule not given here;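 also: cells exposed for 96 hours before readout; 0% = vehicle DMSO and 100% = killing by high DMSO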); details: ICB984 medulloblastoma cells, drug combinations, stronger effect = higher value
# [5] = growth inhibition, single agents and combos, LFS_MB_1R, cell-based, cisplatin or BGB combos, synergistic combos for chromothripsis tumors (AID 1671452; in the data active = inhibition above about 80%;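 also: cells exposed for 96 hours before readout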); details: LFS_MB_1R medulloblastoma cells, stronger effect = higher value
# [6] = growth inhibition, single agents and combos, HTB85, cell-based, BGB or cisplatin IC20 combos, synergistic combos for chromothripsis tumors (AID 1671453; in the data active = inhibition above about 80%;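 also: cells exposed for 96 hours before readout; 0% = vehicle DMSO and 100% = high DMSO killing control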); details: HTB85 osteosarcoma cells, drug combinations, stronger effect = higher value
# [7] = growth inhibition, single agents and combos, CRL2098, cell-based, BGB or cisplatin IC20 combos, synergistic combos for chromothripsis tumors (AID 1671454; in the data active = inhibition above about 80%;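 also: cells exposed for 96 h before readout; 0% = vehicle DMSO and 100% = killing by high DMSO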); details: CRL2098 osteosarcoma cells, drug combinations, stronger effect = higher value
# [8] = growth inhibition, single agents and combos, HD-MB03, cell-based, BGB or cisplatin IC20 combos, synergistic combos for chromothripsis tumors (AID 1671455; in the data active = inhibition above about 83%;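 also: 0% = vehicle DMSO and 100% = high DMSO as cytotoxic control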); details: HD-MB03 medulloblastoma cells, stronger effect = higher value
# [9] = growth inhibition, single agents and combos, UWB1.289, cell-based, BGB or cisplatin combos, synergistic combos for chromothripsis tumors (AID 1671456; in the data active = inhibition above about 80%;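 also: cells exposed to compound for four days; 0% = vehicle DMSO and 100% = killing by high DMSO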); details: UWB1.289 ovarian carcinoma cells, stronger effect = higher value
# [10] = growth inhibition, single agents and combos, LFS_MB_2R, cell-based, cisplatin combos, synergistic combos for chromothripsis tumors (AID 1671457; in the data active = inhibition above about 80%;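 also: cells exposed to compound for four days before readout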); details: LFS_MB_2R medulloblastoma cells, stronger effect = higher value
# [11] = growth inhibition, MDA-MB-436, cell-based, BGB or cisplatin combos, synergistic combos for chromothripsis tumors (AID 1671458; call rule not given here;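 also: cells exposed for 96 hours; 0% = vehicle DMSO and 100% = killing by high DMSO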); details: MDA-MB-436 breast carcinoma growth inhibition, drug combinations, stronger effect = higher value
# [12] = UWB1.289_BRCA1 ovarian cancer growth, cell-based, BGB or cisplatin combinations (AID 1671459; in the data active = inhibition above about 80%); details: UWB1.289 BRCA1 ovarian carcinoma, drug combinations, stronger effect = higher value
# [13] = drug combination toxicity in non-malignant astrocytes – cell-based, BGB or cisplatin IC20 combos, cytotoxicity control for chromothriptic childhood tumor combination screen (AID 1671460; in the data active = inhibition above about 80%;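 also: cells exposed to compounds for 96 hours before viability readout; 0% = vehicle and 100% = killing control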); details: Human astrocytes, viability inhibition, drug combinations, at 0.5 µM, stronger effect = higher value
# [14] = BT084 cell growth, single and combined drugs, ICGC_MB145, cisplatin and BGB IC40 combos (AID 1671461; in the data active = inhibition above about 80%;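 also: cells exposed to drugs for 96 hours; 0% = vehicle DMSO and 100% = high DMSO full killing control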); details: BT084 medulloblastoma cells, drug combinations, stronger effect = higher value
# [15] = RCMB18 cell growth, single agent and combined, cisplatin and BGB IC40 combos (AID 1671462; in the data active = inhibition above about 80%;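 also: cells exposed to compound for four days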); details: RCMB18 medulloblastoma cells, stronger effect = higher value
# [16] = CRL1545 cell growth, single agent and combined, cisplatin and BGB IC20 combos (AID 1671464; in the data active = inhibition above about 80%;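 also: cells exposed to compound for 96 hours before readout; 0% = vehicle DMSO and 100% = high DMSO killing control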); details: CRL1545 osteosarcoma cells, stronger effect = higher value
# [17] = target: Mitogen-activated protein kinase 7 (Homo sapiens) (UniProt Q13164); experiment: Gal4-ERK5 driven luciferase induction – cell-based, HTS, primary screen (AID 1508626); details: HeLa Gal4-ERK5 transactivation, 18 h, at 5 µM, stronger effect = higher value;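 also: luciferase driven by Gal4-ERK5 fusion binding five Gal4 sites before minimal TATA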
# Chain of Mitogen-activated protein kinase 7 (Homo sapiens) (Q13164 whole entry, looked up, the tested form may be a part): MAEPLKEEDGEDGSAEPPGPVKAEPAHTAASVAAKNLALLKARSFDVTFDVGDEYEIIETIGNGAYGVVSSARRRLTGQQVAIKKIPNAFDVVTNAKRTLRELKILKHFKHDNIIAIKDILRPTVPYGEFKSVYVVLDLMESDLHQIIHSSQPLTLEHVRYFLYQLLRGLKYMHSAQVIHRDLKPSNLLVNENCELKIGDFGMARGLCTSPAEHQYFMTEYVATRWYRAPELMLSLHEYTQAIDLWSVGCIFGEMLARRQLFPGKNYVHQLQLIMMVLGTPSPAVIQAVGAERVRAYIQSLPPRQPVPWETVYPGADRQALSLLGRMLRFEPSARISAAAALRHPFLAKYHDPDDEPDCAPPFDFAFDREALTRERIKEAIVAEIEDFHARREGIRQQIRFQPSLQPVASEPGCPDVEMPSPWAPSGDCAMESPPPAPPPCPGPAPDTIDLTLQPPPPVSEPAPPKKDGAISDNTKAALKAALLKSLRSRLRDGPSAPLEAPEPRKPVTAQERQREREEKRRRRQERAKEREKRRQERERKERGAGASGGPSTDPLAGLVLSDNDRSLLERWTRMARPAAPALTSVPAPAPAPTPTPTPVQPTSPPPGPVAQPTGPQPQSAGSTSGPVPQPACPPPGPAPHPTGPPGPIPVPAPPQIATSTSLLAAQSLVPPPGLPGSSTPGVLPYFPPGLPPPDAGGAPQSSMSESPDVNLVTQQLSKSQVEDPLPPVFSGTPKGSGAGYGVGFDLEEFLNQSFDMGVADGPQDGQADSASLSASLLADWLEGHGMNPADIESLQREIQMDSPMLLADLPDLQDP
# [18] = compounds altering viability of human ES cells (AID 493140; call rule not given here;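 also: cells exposed to compounds for four days before counting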); details: human embryonic stem cell survival screen; stronger effect = higher value
# [19] = measured here: combination with BGB IC40, at 0.05 µM
# [20] = measured here: with BGB IC20 combination, at 0.5 µM
# [21] = measured here: with cisplatin IC20 combination, at 0.5 µM
# [22] = measured here: combination with cisplatin, at 0.5 µM
# [23] = measured here: combination with cisplatin, at 5 µM
smiles,measurement,setting,value
C=CC1=C(C)C2=CC3=NC(=C(CC(=O)O)C4=NC(=C(C)C4=C(O)O)C=c4[nH]c(c(C)c4CC)=CC1=N2)C(CCC(=O)O)C3C (stereo not given),remaining NAD,[1],10 nM (inactive)
same,inhibition,"[2]; at 0.5 µM, stronger effect = higher value",-22.2% (inactive)
same,inhibition,"[2]; measured here: combination with BGB IC20, at 0.005 µM",-27.4%
same,inhibition,"[2]; measured here: combination with BGB IC40, at 0.005 µM",-20.4%
same,inhibition,[2]; [19],-7.95%
same,inhibition,"[2]; measured here: combination with cisplatin, at 0.5 µM, stronger effect = higher value",-18.8%
same,inhibition,"[2]; measured here: combination with cisplatin, at 5 µM, stronger effect = higher value",-59.6%
same,inhibition,"[3]; BGB combo, at 5 µM",-5.94%
same,inhibition,[3]; at 0.5 µM,-6.06% (inactive)
same,inhibition,"[3]; cisplatin combo, at 5 µM",3.3%
same,inhibition,[3]; [20],-2.85%
same,inhibition,[3]; [21],8.33%
same,inhibition,"[3]; single agent, at 5 µM",10.4%
same,inhibition,"[4]; BGB IC20 combo, at 0.005 µM",-23.1%
same,inhibition,"[4]; BGB IC40 combo, at 0.005 µM",-25.1%
same,inhibition,"[4]; BGB IC40 combo, at 0.05 µM",-20%
same,inhibition,[4]; at 0.5 µM,-26.5% (inactive)
same,inhibition,"[4]; cisplatin combo, at 0.05 µM",-20%
same,inhibition,"[4]; cisplatin combo, at 0.5 µM",-42.5%
same,inhibition,"[4]; cisplatin combo, at 5 µM",-25.5%
same,inhibition,"[4]; measured here: 5 uM single agent, at 5 µM",5.39%
same,inhibition,[5]; at 0.5 µM,-18.3% (inactive)
same,inhibition,[5]; [19],-22.1%
same,inhibition,[5]; [22],-13.2%
same,inhibition,[5]; [23],-2.96%
same,inhibition,[6]; at 0.5 µM,-16.7% (inactive)
same,inhibition,"[6]; measured here: with BGB IC20, at 0.5 µM",-29.2%
same,inhibition,"[6]; measured here: with BGB IC20, at 5 µM",-11.5%
same,inhibition,"[6]; measured here: with cisplatin IC20, at 0.5 µM",-27.9%
same,inhibition,"[6]; measured here: with cisplatin IC20, at 5 µM",-1.9%
same,inhibition,"[6]; single agent, at 5 µM",1.12%
same,inhibition,[7]; at 0.5 µM,-39.9% (inactive)
same,inhibition,"[7]; measured here: combination with BGB at IC20, at 0.5 µM",-14.4%
same,inhibition,"[7]; measured here: combination with cisplatin at IC20, at 0.5 µM",-71.5%
same,inhibition,[8]; at 0.5 µM,-9.12% (inactive)
same,inhibition,"[8]; measured here: combo with BGB at IC20, at 0.5 µM",-0.977%
same,inhibition,"[8]; measured here: combo with cisplatin at IC20, at 0.5 µM",-18.8%
same,inhibition,[9]; at 0.5 µM,-0.22% (inactive)
same,inhibition,"[9]; measured here: inhibition with BGB combination, at 0.05 µM",-17.7%
same,inhibition,"[9]; measured here: inhibition with cisplatin combination, at 0.05 µM",-4.64%
same,inhibition,[10]; at 0.5 µM,-20% (inactive)
same,inhibition,[10]; [22],-3.5%
same,inhibition,[10]; [23],-14.7%
same,inhibition,[11]; at 0.5 µM,-19% (inactive)
same,inhibition,"[11]; measured here: BGB combination, at 0.5 µM",-19.5%
same,inhibition,"[11]; measured here: BGB combination, at 5 µM",-14.7%
same,inhibition,"[11]; measured here: cisplatin combination, at 0.5 µM",-36.2%
same,inhibition,"[11]; measured here: cisplatin combination, at 5 µM",-11.5%
same,inhibition,"[12]; BGB combination, concentration series, at 5 µM",12.6%
same,inhibition,[12]; at 0.5 µM,-3.06% (inactive)
same,inhibition,"[12]; cisplatin combination, concentration series, at 5 µM",10.4%
same,inhibition,[13],-8.5% (inactive)
same,inhibition,[13]; measured here: combo with BGB IC20,-9.9%
same,inhibition,[13]; measured here: combo with cisplatin IC20,-17.9%
same,inhibition,[14]; at 0.5 µM,-4.34% (inactive)
same,inhibition,"[14]; cisplatin combination, at 0.5 µM",3.74%
same,inhibition,"[14]; cisplatin combination, at 5 µM",-40.8%
same,inhibition,"[14]; measured here: BGB IC40 combination 0.05 uM, at 0.05 µM",-3.49%
same,inhibition,"[14]; single agent, at 5 µM",-10.5%
same,inhibition,[15]; at 0.5 µM,-15.6% (inactive)
same,inhibition,"[15]; cisplatin combo, at 5 µM",30.7%
same,inhibition,"[15]; measured here: BGB IC40 combination, at 0.05 µM",-38.7%
same,inhibition,[15]; [22],-5.59%
same,inhibition,"[15]; single agent, at 5 µM",-26.5%
same,inhibition,[16]; at 0.5 µM,-23.9% (inactive)
same,inhibition,[16]; [20],2.58%
same,inhibition,[16]; [21],-37.1%
same,inhibition,"[16]; single agent, at 0.05 µM",3.9%
same,inhibition,"[16]; single agent, at 5 µM",17%
C[C@@H]1O[C@@H]1P(=O)(O)O,remaining NAD,[1],10 nM (inactive)
same,luciferase signal,[17],76 AU (inactive)
CC1(C)S[C@@H]2[C@H](NC(=O)[C@H](C(=O)O)c3ccsc3)C(=O)N2[C@H]1C(=O)O,survival,[18],15.8 (inactive)
same,remaining NAD,[1],10 nM (inactive)
same,luciferase signal,[17],44 AU (inactive)
CC(=O)O[C@H]1CC[C@]2(C)C3=C(CC[C@H]2C1(C)C)[C@@]1(C)CC[C@@H]([C@H](C)CCC=C(C)C)[C@]1(C)CC3,luciferase signal,[17],28 AU (inactive)
Cc1cccc2c3c(ccc12)C1=C(C(=O)C3=O)[C@@H](C)CO1,luciferase signal,[17],156 AU (inactive)
CCC(=O)OCC(=O)[C@@]1(OC(=O)CC)[C@H](C)CC2C3C(Cl)CC4=CC(=O)C=C[C@]4(C)C3C(O)C[C@@]21C (stereo not given in full),luciferase signal,[17],108 AU (inactive)
CO[C@@H]1[C@@H](O[C@@H]2O[C@H](C)[C@@H](O[C@H]3C[C@@](C)(O)[C@@H](O)[C@H](C)O3)[C@H](N(C)C)[C@H]2O)[C@@H](CC=O)C[C@@H](C)[C@@H](O[C@H]2CC[C@H](N(C)C)[C@@H](C)O2)/C=C/C=C/C[C@@H](C)OC(=O)C[C@H]1O,remaining NAD,[1],10 nM (inactive)
same,luciferase signal,[17],216 AU (inactive)
O=c1c(O)c(-c2ccc(O)cc2)oc2ccccc12,luciferase signal,[17],76 AU (inactive)
NC(=O)CCCCC(S)CCS (stereo not given),luciferase signal,[17],32 AU (inactive)
CC(C)CCC[C@@H](C)[C@H]1CC[C@H]2[C@@H]3CC=C4CC(=O)CC[C@]4(C)[C@H]3CC[C@]12C,luciferase signal,[17],20 AU (inactive)
COc1cc(-c2oc3cc(O)ccc3c(=O)c2O)ccc1O,luciferase signal,[17],92 AU (inactive)
CC(=O)OCC(=O)[C@@]1(O)CCC2C3CC[C@@H]4C[C@H](O)CC[C@]4(C)C3C(=O)C[C@@]21C (stereo not given in full),luciferase signal,[17],112 AU (inactive)
CC(=O)O[C@@](C)(CCC=C(C)C)C1CC=C(C)CC1 (stereo not given in full),luciferase signal,[17],72 AU (inactive)
CC1(C)C[C@@H]2/C(CO)=C\C=C/[C@@](C)(O)CC[C@]21O,luciferase signal,[17],64 AU (inactive)
CCCCCCCCCCCCCCC(C(=O)O)C(O)(CC(=O)OC)C(=O)O (stereo not given),luciferase signal,[17],64 AU (inactive)
CC1(C)CC2C1CC[C@]1(C)CCC3C(C(=O)O)CC(=O)O[C@@]32C1 (stereo not given in full),luciferase signal,[17],56 AU (inactive)
CC(=O)OC1C[C@@]2(C)C(CC[C@@H]2C(C)=O)C2CCC3=CC(=O)CC[C@]3(C)C12 (stereo not given in full),luciferase signal,[17],108 AU (inactive)
C=C1C(=O)C23C(O)C1CCC2C12COC3(O)C(O)C1C(C)(C)CCC2O (stereo not given),luciferase signal,[17],108 AU (inactive)
CC1(C)CC[C@]2(C(=O)O)CC[C@]3(C)C(=CC[C@@H]4[C@@]5(C)CC[C@H](O)C(C)(C)[C@@H]5[C@H](O)C[C@]43C)[C@@H]2C1,luciferase signal,[17],84 AU (inactive)
CC(C)CCC[C@@H](C)[C@H]1CC[C@H]2[C@@H]3C(=O)C=C4C[C@@H](O)CC[C@]4(C)[C@H]3CC[C@]12C,luciferase signal,[17],80 AU (inactive)
O=c1cc(-c2cccc(O)c2)oc2ccc(O)cc12,luciferase signal,[17],124 AU (inactive)
COC(=O)Oc1ccccc1C(=O)O,luciferase signal,[17],40 AU (inactive)
CO/N=C(/C(=O)NC1C(=O)N2C(C(=O)O)=C(CSc3nc(=O)c(=O)[nH]n3C)CS[C@H]12)c1csc(N)n1 (stereo not given in full),luciferase signal,[17],52 AU (inactive)
